This passage reports fluorescence ratio F(max-min)/F0 results from PubChem BioAssay AID624111 (Johns Hopkins Ion Channel Center, 2012).

About 60 (2%) of roughly 4,000 compounds were called active.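 The calls were made as follows: active = duplicate-averaged calcium fluorescence ratio at least three times the standard deviation of buffer wells, a nonspecific response in parental cells; inactive = the rest.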 The sample as a whole holds a higher share of actives than the screen did.

The assay in a line: calcium flux effects in cells lacking MrgX1 – parental HEK293 cells, Fluo-4 calcium flux, counter-screen for MrgX1 antagonist project, confirmation (AID 624111). The settings on record: parental HEK293, Fluo-4 calcium fluorescence, FDSS; at 10 µM. On the technique in general: A change in cytosolic calcium serves as a functional read-out for many receptors and channels.
As to `Cc1nc(N2CCN(c3ccccn3)CC2)c2c(C)c(C(=O)Nc3ccc(F)c(Cl)c3)sc2n1`, the fluorescence ratio F(max-min)/F0 result is “inactive”.

`Cc1ccc(-n2cnc3ncnc(-c4ccccc4)c32)cc1`: the fluorescence ratio F(max-min)/F0 result is “inactive”.

For the compound `COC(=O)c1c(NC(=O)CN(c2ccc(C)c(C)c2)S(C)(=O)=O)sc2c1CCCC2`, the fluorescence ratio F(max-min)/F0 entry is “inactive”.

Regarding `Cc1ccc(NC2(C#N)C(=O)Nc3ccccc32)cc1` (stereo unspecified), the fluorescence ratio F(max-min)/F0 entry was “inactive”.

In the case of `Cc1ccc(S(=O)(=O)N(C)c2nc3ccccc3n3c(C(C)C)nnc23)cc1`, the fluorescence ratio F(max-min)/F0 result is “inactive”.

For `COc1ccc(NC(=O)c2cc(-c3ccc(C)o3)nc3ccccc23)cc1`, the fluorescence ratio F(max-min)/F0 result was “inactive”.

Consider `COC(=O)Cc1cc(=O)n(-c2nc3ccccc3s2)[nH]1`, for which the fluorescence ratio F(max-min)/F0 entry is “inactive”.

As to `CCSc1nsc(NC(=O)Nc2cccc(C(C)=O)c2)n1`, the fluorescence ratio F(max-min)/F0 entry is “inactive”.

Consider `CCOC(=O)c1cn(Cc2cccc(C)c2)nn1`, for which the fluorescence ratio F(max-min)/F0 result is “inactive”.

As to `Cc1ccc2nc(Nc3ccccc3)cc(C)c2c1`, the fluorescence ratio F(max-min)/F0 entry is “inactive”.

As to `CCN(CC)c1ccc(C2C3CCCCC3(O)CCN2CC(=O)Nc2ccccc2)cc1` (stereo unspecified), the fluorescence ratio F(max-min)/F0 entry is “inactive”.

Regarding `Cc1cc(Nc2cc(N3CCN(C)CC3)nc(Sc3ccc(NC(=O)C4CC4)cc3)n2)n[nH]1`, the fluorescence ratio F(max-min)/F0 entry was “inactive”.

Consider `COc1ccc(Cc2nc(-c3ccccn3)no2)cc1OC`, for which the fluorescence ratio F(max-min)/F0 entry is “inactive”.

Consider `CCc1ccc2nc3sc(C(=O)Nc4nnc(CC)s4)c(N)c3cc2c1`, for which the fluorescence ratio F(max-min)/F0 is 0.589 (active).

On to `COc1ccc(Nc2nnc(C)c3ccccc23)cc1`, for which the fluorescence ratio F(max-min)/F0 entry is “inactive”.

On to `CCOc1ccccc1C1CC(c2ccc(Cl)cc2)Nc2nc(N)nn21` (stereo unspecified), for which the fluorescence ratio F(max-min)/F0 result was “inactive”.

Take `OCCn1c(-c2ccccc2)csc1=Nc1ccccc1`: the fluorescence ratio F(max-min)/F0 result was “inactive”.

For `CC(=O)Nc1ccc(OC(=O)COc2ccc(Br)cc2)cc1`, the fluorescence ratio F(max-min)/F0 entry was “inactive”.

`O=C(Oc1ccc(C(=S)N2CCOCC2)cc1)c1ccc(F)cc1`: the fluorescence ratio F(max-min)/F0 result is “inactive”.

In the case of `CCOC1CCCCC1NS(=O)(=O)c1ccc(Cl)cc1` (stereo unspecified), the fluorescence ratio F(max-min)/F0 result was “inactive”.

Take `CC(C)(C)n1c(=O)[nH]c2c(c1=O)CCC2`: the fluorescence ratio F(max-min)/F0 entry was “inactive”.

With `C=CCOc1cccc(C2C(C(=O)c3ccc(C)o3)=C(O)C(=O)N2c2nnc(C)s2)c1` (stereo unspecified), the fluorescence ratio F(max-min)/F0 result was “inactive”.

Take `CCCCC(=O)NNC(=S)NC(=O)C(c1ccccc1)c1ccccc1`: the fluorescence ratio F(max-min)/F0 entry is “inactive”.

With `O=C(Cc1ccccn1)c1ccc(O)cc1O`, the fluorescence ratio F(max-min)/F0 entry is “inactive”.

Turning to `CN(CC(=O)Nc1ccccc1Cl)C(=O)COc1cccc2c1OC(C)(C)C2`, the fluorescence ratio F(max-min)/F0 entry is “inactive”.

Regarding `Cc1ccc2cc(/C=N/Nc3ccc(C(=O)O)cc3)c(Cl)nc2c1`, the fluorescence ratio F(max-min)/F0 entry was “inactive”.

In the case of `CC1(C(=O)O)CCC(C(=O)Nc2ccc(Cl)c(Cl)c2)C1(C)C` (stereo unspecified), the fluorescence ratio F(max-min)/F0 result was “inactive”.

Take `Cc1onc(-c2ccccc2)c1C(=O)NNC(=S)NC(=O)c1ccc(F)cc1`: the fluorescence ratio F(max-min)/F0 entry was “inactive”.

Take `COc1ccc(C(=O)NNC(=S)NC(=O)c2ccccc2)cc1`: the fluorescence ratio F(max-min)/F0 result was “inactive”.

`S=C(NCc1ccc(Cl)cc1)NC12CC3CC(CC(C3)C1)C2`: the fluorescence ratio F(max-min)/F0 result is “inactive”.

For `CCOC(=O)Cc1csc(SCc2cc(=O)oc3cc(O)ccc23)n1`, the fluorescence ratio F(max-min)/F0 result is “inactive”.

As to `Cc1cc(Br)ccc1NC(=O)c1cnc(N2CCN(c3ccccn3)CC2)c2ccccc12`, the fluorescence ratio F(max-min)/F0 entry was “inactive”.

Regarding `COCCCNC(=O)C1CCN(c2ccc(N3CCOCC3)nn2)CC1`, the fluorescence ratio F(max-min)/F0 entry is “inactive”.

Take `O=C(c1cccs1)C1C(c2ccc(Br)cc2)NC(=S)NC1(O)C(F)(F)F` (stereo unspecified): the fluorescence ratio F(max-min)/F0 result is “inactive”.

Consider `Cc1ccc(C(=O)COC(=O)CCN2C(=O)C3C4CC(C(Br)C4Br)C3C2=O)cc1` (stereo unspecified), for which the fluorescence ratio F(max-min)/F0 result was “inactive”.

`O=C(Nc1ccc(Cl)cc1)Nc1ccc(Oc2cccnc2)nc1`: the fluorescence ratio F(max-min)/F0 entry is “inactive”.

Regarding `O=C(c1cccc(S(=O)(=O)Nc2ccccc2Cl)c1)N1CCN(C(=O)c2ccco2)CC1`, the fluorescence ratio F(max-min)/F0 result was “inactive”.

In the case of `O=C(CCN1CCc2ccccc2C(O)(c2ccccc2)C1)c1ccc2c(c1)OCCO2` (stereo unspecified), the fluorescence ratio F(max-min)/F0 entry is “inactive”.

In the case of `Cc1ccc(C(C(=O)NC2CCCCC2)N(C(=O)c2csnn2)C2CC2)o1` (stereo unspecified), the fluorescence ratio F(max-min)/F0 entry is “inactive”.

Turning to `CCN(C(=O)CSc1nnc2ccccn12)C1CCS(=O)(=O)C1` (stereo unspecified), the fluorescence ratio F(max-min)/F0 entry was “inactive”.

On to `O=C1CCCc2c1nc(-c1cccc(Cl)c1)n2O`, for which the fluorescence ratio F(max-min)/F0 result was “inactive”.

Take `Cc1occc1C(=O)Nc1nnc(-c2ccncc2)s1`: the fluorescence ratio F(max-min)/F0 result was “inactive”.

As for `CN(C)CCn1c(=S)[nH]c2ccc(Cl)cc2c1=O`, the fluorescence ratio F(max-min)/F0 entry was “inactive”.

For `CCOC(=O)c1[nH]c2ccc(C)cc2c1N=C(C)N(C)C`, the fluorescence ratio F(max-min)/F0 entry is “inactive”.

`FC(F)Oc1ccc(NC(=S)NCc2ccco2)cc1Cl`: the fluorescence ratio F(max-min)/F0 entry is “inactive”.

As for `COc1ccc(C(=O)NC(=S)NC2CCCCC2)cc1`, the fluorescence ratio F(max-min)/F0 entry is “inactive”.

Regarding `Cc1[nH][nH]c(=O)c1C(c1ccc(-c2ccc(Cl)cc2)o1)c1c(C)[nH][nH]c1=O`, the fluorescence ratio F(max-min)/F0 entry is “inactive”.

As to `Cc1ccc(-n2[nH]c(C)c(/C=N/N3C(=O)c4cccc5cccc(c45)C3=O)c2=O)cc1`, the fluorescence ratio F(max-min)/F0 entry was “inactive”.

On to `O=C(CSc1nncn1-c1cccnc1)N1CCOCC1`, for which the fluorescence ratio F(max-min)/F0 result is “inactive”.

As for `COc1ccc(C2SCCN2S(=O)(=O)c2ccccc2)cc1OC` (stereo unspecified), the fluorescence ratio F(max-min)/F0 entry is “inactive”.

Consider `Cc1cc2oc3ccc(NCCC4CCCN4C)cc3c(=O)c2cc1C` (stereo unspecified), for which the fluorescence ratio F(max-min)/F0 result was “inactive”.

Consider `Cc1nn(-c2ccccc2)c2c1C(c1ccc(F)cc1)C(C#N)=C(N)O2` (stereo unspecified), for which the fluorescence ratio F(max-min)/F0 result is “inactive”.

Take `N=C(N)SCc1cccc2ccccc12`: the fluorescence ratio F(max-min)/F0 entry was “inactive”.

Regarding `Cc1nc(C)c(-c2csc(NCCc3ccccc3)n2)s1`, the fluorescence ratio F(max-min)/F0 entry was “inactive”.

In the case of `Cc1c(C(=O)N2CCN(c3ccc(F)cc3)CC2)oc2c1C(=O)CCC2`, the fluorescence ratio F(max-min)/F0 entry is “inactive”.

Take `Cc1c(C)c2c(OCC(=O)N[C@@H](C(=O)O)c3ccccc3)cc3c(c2oc1=O)CCC(C)(C)O3`: the fluorescence ratio F(max-min)/F0 entry is “inactive”.
